Shown are actives, neighbours in structure and some others; about 14% of the full set was active somewhere.
Giardia FBPA inh: inhibitors of Giardia lamblia fructose-1,6-bisphosphate aldolase | A8B2U2 | purified Giardia FBPA | Potency, µM (doses to about 59.6 µM), without a hit: at the top dose activity, negative = inhibition, usual class: inhibitors | 0.71% of 290,000 active | AID 2451; note: potency is the fitted concentration of half-maximal effect; nearly all actives have a fitted effect of over 55% in size
Target sequence (A8B2U2 whole entry, looked up): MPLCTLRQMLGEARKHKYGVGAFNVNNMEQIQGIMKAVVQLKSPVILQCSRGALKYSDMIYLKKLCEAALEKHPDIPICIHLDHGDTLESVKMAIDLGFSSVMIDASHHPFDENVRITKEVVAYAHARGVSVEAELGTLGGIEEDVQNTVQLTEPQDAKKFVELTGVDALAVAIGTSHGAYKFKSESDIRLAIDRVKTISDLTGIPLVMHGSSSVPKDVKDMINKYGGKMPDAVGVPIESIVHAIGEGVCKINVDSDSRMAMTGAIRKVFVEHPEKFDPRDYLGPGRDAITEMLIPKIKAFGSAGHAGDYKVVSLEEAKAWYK
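Giardia FBPA (40 nM reagent) was preincubated 10 min at RT with compound (up to 57.5 uM final), then substrate plus GAPDH/TPI/NAD/arsenate coupling system with diaphorase/resazurin was added; resorufin fluorescence (525/598 nm) was read after 20 min.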
Pf growth 48h: inhibits P. falciparum growth in the first generation, 48 h; 5.9% of 310,000 active; P. falciparum luciferase growth in erythrocytes, 48 h; AID 504832; Potency, µM (series often up to 28.7 µM), inactives show at the top dose activity change, negative = inhibition, hits mostly inhibitors; note: potency is the fitted concentration of half-maximal effect
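Luciferase-expressing parasites in RBCs, 2% Hct / 0.1% parasitemia final; RPMI 1640 + 0.5% Albumax; 37 C, 5% CO2, one generation; luminescence read-out, lower signal = inhibition.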
Pf growth 96h: P. falciparum growth inhibition at 96 hours | 6.9% of 320,000 active | Potency, µM (doses to about 28.7 µM), for inactives: top-dose activity change, negative = inhibition, most hits filed as inhibitors | P. falciparum luciferase reporter growth, 96 h; note: potency is the fitted concentration of half-maximal effect
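Two parasite generations (96 h, 37 C, 5% CO2) of compound exposure in infected erythrocytes (0.05% parasitemia, 2% hematocrit). Luciferase-reporter P. falciparum; decreased luminescence indicates inhibited growth, aimed at apicoplast-acting delayed death.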
Sm TGR inh: blocks Schistosoma mansoni thioredoxin glutathione reductase; purified TGR, DTNB reduction, TNB absorbance 405 nm; Potency, µM (titrated, usually from 114 µM), without a hit: at the top dose activity change, negative = inhibition, usual class: inhibitors; 3% of 360,000 active; note: potency is the fitted concentration of half-maximal effect; nearly all actives have a fitted effect of over 60% in size
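Kinetic colorimetric format: TGR-catalysed, NADPH-driven DTNB reduction monitored via TNB absorbance. Enzyme dispensed at 20 nM; compound exposure 15 min at room temperature before reaction start.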
HCMV inh: blocks human cytomegalovirus replication; HFF cells, HCMV-luciferase reporter, 72 h; hits give low values; activity change, negative = inhibition, % at 57.5 µM; 4.5% of 410,000 active; in the data active = activity change below about -60%; inconclusive = no clear call, values can overlap the other calls; inactive = above about -39%
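Cell-based, HFFs, 1000 cells/well, 16 h 37C; cpds in DMSO + HCMV-luc, MOI 1 PFU/cell; 72 h 37C; OneGlo luminescence after 5 min RT; norm. to buffer vs Salinomycin 10uM.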
Active calls of the source: *; ? = inconclusive; / = not tested or not shown; ! = not active in a repeat; [ ] = dose if it differs, or a comment. Unless noted, calls come from the whole dose curve; as a rule, active = well fitted curve in the direction sought with a large enough effect; inconclusive = small, poorly fitted or top-dose-only effect, or another doubt; inactive = no such curve, though single readings can be large; an effect the other way counts as inactive or inconclusive. % is set by controls: 0 for no effect and ±100 for the full control effect.

SMILES	Giardia FBPA inh	Pf growth 48h	Pf growth 96h	Sm TGR inh	HCMV inh
C=CCn1c(Sc2ncc([N+](=O)[O-])s2)n[nH]c1=O	?	?	10µM*	0.22µM*	-97*
Cc1cccc(NC(=S)NCC23C=CC(O2)C2C(=O)N(c4ccc(Cl)cc4)C(=O)C23)c1 (centres undefined)	-3%	-7%	34%	3.2µM*	-25
Cc1ccc(-n2ncc3c(NCCc4ccc(S(N)(=O)=O)cc4)ncnc32)cc1	/	/	/	-3%	-2
COc1cccc(C(=O)Nc2cccc(C(=O)N3CCOCC3)c2)c1	-5%	20%	/	-1%	-66*
CCCNC(=O)N1CCC2(CC1)CN(C(=O)c1ccccc1)[C@H](CO)c1[nH]c3cc(OC)ccc3c12	/	/	/	/	-2
CCOC(=O)c1c(C)c(C(=O)N2CCN(C(=O)c3ccco3)CC2)c(C)n1C	1%	-6%	/	7%	9
Nc1ccc(C(=O)Nc2nccs2)cc1	-11%	338%	7%	-1%	13
O=C(O)CC12CC3CC(C1)CC(n1ncc(NCc4ccco4)c(Cl)c1=O)(C3)C2	-6%	?	2%	11µM*	3
CCC(C)Sc1c(C(C)C)cnc2c1c(=O)n(C)c(=O)n2C (centres undefined)	/	/	/	-8%	-13
O=C(CCCn1c(SCc2cc(=O)n3cc(Cl)ccc3n2)nc2ccccc2c1=O)NCC1CCCO1 (centres undefined)	9%	6.6µM*	10µM*	-10%	?
CC/C(=N/N=C(/CC)c1ccc(O)cc1)c1ccc(O)cc1	/	/	/	/	-99*
Cc1ccc(CN2CCN(C3CCN(C(=O)OC(C)(C)C)CC3)C(=O)C2=O)cc1	/	/	/	-7%	10
CN(C(=O)NC(=O)C1=C(N2CCOCC2)/C(=C/c2ccccc2)CC1)S(C)(=O)=O	13%	15%	/	16µM*	68
N#CC(C#N)=C1NC2(CCCCC2)Cc2ccccc21	16%	-16%	-4%	1%	-8
O=C(c1ccc([N+](=O)[O-])s1)N1CCN(c2ccc(C(F)(F)F)cn2)CC1	-8%	?	3.3µM*	-2%	-8
CC(C)(C)c1cc[n+](/C(C(=S)NC2CC2)=C(/[O-])c2ccc(Cl)s2)cc1	6.3µM*	/	?	-21%	-7
O=C(c1cccs1)N(Cc1ccco1)C1CCS(=O)(=O)C1 (centres undefined)	7%	28%	5.2µM*	-23%	40
O=C(Nc1ccc([N+](=O)[O-])cc1)c1ccc(S(=O)(=O)N2CCCC2)cc1	-2%	?	12µM*	3%	7
COc1cccc(C2=NO[C@@H]3C(=O)N(Cc4ccccc4)C(=O)[C@H]23)c1OC	-7%	15%	-4%	50µM*	45
O=C(Cn1c(O)c(N=NC(=O)c2ccncc2)c2ccccc21)Nc1ccccc1	3%	72%	103%	-4%	36
Cc1ccc(NC(=O)C(=O)NCC2OCCc3ccccc32)cc1 (centres undefined)	1%	43%	13%	7%	-18
CSCC[C@H](NC(=O)[C@@H]1CCCN1C(=O)CNC(=O)[C@H](CCCCN)NC(=O)[C@H](Cc1cnc[nH]1)NC(=O)[C@H](CO)NC(=O)[C@H](CC(C)C)NC(=O)[C@H](CCCN=C(N)N)NC(=O)[C@@H]1CCCN1C(=O)[C@H](CCCN=C(N)N)NC(=O)[C@@H]1CCC(=O)N1)C(=O)N1CCC[C@H]1C(=O)N[C@@H](Cc1ccccc1)C(=O)O	8%	/	/	/	/
CCOC(=O)c1cnc(Nc2ccc(OCC)cc2)nc1C	0%	36%	/	1%	25
COc1ccc(-n2ccn(Cc3ccc(C)cc3)c(=O)c2=O)cc1OC	/	/	/	-13%	-16
Oc1ccccc1CN1CCCC(N2CCN(c3cccc(C(F)(F)F)c3)CC2)C1 (centres undefined)	8%	1.5µM*	148%	-9%	-5
CC1(C)Cc2c(ccc3ccccc23)/C(=C/C(=O)N2CCCCC2)N1	-9%	10µM*	?	17%	52
Cc1ccc(/C=N/Nc2nncn2N)cc1	?	?	-11%	6%	-18
Cc1ccc(NS(=O)(=O)c2cc(C(=O)Nc3cccc(N(C)S(C)(=O)=O)c3)ccc2C)c(C)c1	-3%	-15%	?	-1%	?
COc1ccc(-n2c(=S)[nH]c3cc(C(=O)NCc4ccccc4)ccc3c2=O)c(OC)c1	5%	-6%	0%	29%	?
Cc1cc(C)c(S(=O)(=O)NCC(c2ccc(N(C)C)cc2)N2CCc3ccccc32)c(C)c1 (centres undefined)	/	/	/	-7%	3

Screening results deposited in PubChem BioAssay by National Center for Advancing Translational Sciences (NCATS).
